# Test results taken from the supplement of paper PMC8540655.
# Values without a mark were called inactive.
# Test system: Aedes aegypti larvae
# Test: larval motility relative to same well at 0 h (fraction); higher = more motile (less active compound), active = 0.4 or less
# Conditions: 10 µM
# Outline: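 Larvae (Aedes aegypti, hatched in pond salt solution with yeast at 25 °C and taken 18–24 h later) were plated at about 10 per 100 µL well. Compounds at 10 µM in 1% v/v DMSO were imaged with INVAPP at 0, 2 and 24 h, alongside solvent and larvicide controls on each plate. Reported relative motility is each well's score over its own starting score, as a median of three independent larval batches.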
SMILES,larval motility (2 h),larval motility (24 h)
CN(C)CC(=O)Nc1ccc2[nH]c(=O)c3ccccc3c2c1,0.338 (active),0.463
CCc1nc2ccc(Cl)cn2c1C(=O)NCc1ccc(N2CCC(c3ccc(OC(F)(F)F)cc3)CC2)cc1,0.959,0.891
Cc1c(CN(C)C(=O)/C=C/c2cnc3c(c2)C(C)(C)C(=O)N3)oc2ccccc12,1.24,1.15
NS(=O)(=O)c1ccc(NC(=O)NC(c2ccccc2)c2ccccc2)cc1,0.491,0.689
O=[N+]([O-])c1ccc2c(CCc3c[nH]c4ccccc34)c[nH]c2c1,1.12,0.813
CCN(CC)CCn1c(=N)n(CC(O)COc2ccc(Cl)cc2Cl)c2ccccc21 (stereo not given),0.783,0.86
Clc1cc2nc(C3CCNCC3)n(Cc3ccc(CNCCc4cnc[nH]4)cc3)c2cc1Cl,0.575,0.981
C/C(=N\NC(=O)C1CC1c1ccccc1)c1ccc(NC(=O)c2ccco2)cc1 (stereo not given),0.804,0.958
C=C[C@]1(C)C[C@@H](OC(=O)CS[C@@H]2C[C@H]3CC[C@@H](C2)N3C)[C@]2(C)[C@H](C)CC[C@]3(CCC(=O)[C@H]32)[C@@H](C)[C@@H]1O,0.606,0.545
CC(=O)N1c2ccccc2NC2=C(C(=O)CC(C)(C)C2)C1c1ccc(OCc2ccccc2)cc1 (stereo not given),1.49,1.55
